From PubChem
Compounds with a hit are over-represented: about 6.5% of the library has one in this group of screens.
HT1080 IDH1KD tx = HT-1080 IDH1 knockdown cell toxicity (counter line); AID 686971; HT-1080 IDH1 knockdown viability, ATP luminescence, 48 h; 360,000 compounds, 2% hits; Potency, µM (top dose mostly 46.1 µM), without a hit: at the top dose activity, negative = toxicity, most hits filed as cytotoxic;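 note: potency is the fitted concentration of half-maximal effect; 0% = DMSO wells and -100% = cell-free medium wells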
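IDH1KD HT-1080 cells, 750/well, RPMI + 5% FBS; compound pinned after 2 h settling; 48 h, 37 °C; CellTiter-Glo luminescence; % activity normalised to DMSO and no-cell wells; curves fitted, classed by r2 and efficacy.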
HepG2 viability = counter-screen for TGF-b inhibitors: cytotoxicity in HepG2 cells. 410,000 compounds, 0.76% hits. HepG2 CAGA-GFP viability, ATP luminescence, 18 h. Potency, µM (titrated, usually from 46.1 µM), inactives show top-dose activity change, negative = cytotoxicity, hits mostly cytotoxic. AID 588856; note: potency is the fitted concentration of half-maximal effect
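CellTiter-Glo luminescence gave cytotoxicity after 18 hours at 37 degrees C. The cells were HepG2 CAGA-GFP in 1% FBS DMEM, stimulated with 500 pg/mL TGF-beta after compound addition. %Activity was normalised to no-cell wells (complete cell-killing) and DMSO (no toxicity), and curves were fitted and classified.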
HT1080NT lethal = kills 2HG-producing HT-1080-NT fibrosarcoma cells; HT-1080-NT fibrosarcoma viability, CellTiter-Glo ATP luminescence, 48 h; AID 686970; Potency, µM (doses to about 46.1 µM), for the others: at the highest dose activity, negative = less viability, hits mostly cytotoxic; 360,000 compounds, 1.6% hits;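 note: NT is the 2HG producing partner of a matched IDH1 knockdown line; potency is the fitted concentration of half-maximal effect; 0% = DMSO-treated cells and -100% = media-only wells without cells; nearly all actives have a fitted effect of over 55% in size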
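Compounds were tested in concentration-response format on HT-1080-NT cells for 48 hours at 37 degrees C. Cell viability came from CellTiter-Glo luminescence; curves were classified by r2, response magnitude and activity.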
TGFb inhibitor = TGF-b pathway inhibition; HepG2 CAGA-GFP TGF-b/SMAD3 reporter, GFP fluorescence, 18 h; TGF-beta stimulated, 500 pg/mL final; Potency, µM (titrated, usually from 46.1 µM), for inactives: top-dose activity, negative = inhibition, actives largely listed as inhibitors; 410,000 compounds, 1.2% hits; note: potency is the fitted concentration of half-maximal effect; % is set by controls: 0 for no effect and ±100 for the full control effect; nearly all actives have a fitted effect of over 65% in size
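Using HEPG2 CAGA-GFP reporter cells at 1000 cells/well, we pinned test compounds, stimulated with recombinant TGF-beta (500 pg/mL final) and measured total well GFP after 18 h.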
Giardia kill = Giardia lamblia killing; 340,000 compounds, 0.15% hits; activity change, % at 7.66 µM, hits read low; Giardia lamblia trophozoite viability; in the data active = activity change below about -80%; inconclusive = between about -30% and that limit;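 note: parasites exposed to compound for two days anaerobically before the ATP read; % is set by controls: 0 for no effect and ±100 for the full control effect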
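ATP-content bioluminescence gauges trophozoite survival. Cells (100/well) receive compound and incubate anaerobically for 48 hrs at 37 deg C; detection reagent follows for 15-30 min at room temperature.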
IL1B secr inh = inhibitors of inflammasome signaling (IL-1 beta secretion); THP-1 LPS/ATP IL-1B secretion, AlphaLISA, 16 h; active compounds read low; activity change, % at 57.5 µM; 360,000 compounds, 4.7% hits; in the data active = activity change below about -50%; inconclusive = mostly about -30% to -49%; note: % is set by controls: 0 for no effect and ±100 for the full control effect
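Secreted IL-1B measured by AlphaLISA bead assay after 16 h compound exposure of THP-1 cells; compounds (final up to 57.5 uM) added 1 h before LPS (250 ng/mL) and ATP (1.25 mM) stimulation; lower signal means less secretion.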
Numbers without * were called inactive; ? = inconclusive; nt = not tested or not shown; [ ] = another dose, or the depositor's remark. Unless noted, calls come from the whole dose curve; as a rule, active = well fitted curve in the direction sought with a large enough effect; inconclusive = small, poorly fitted or top-dose-only effect, or another doubt; inactive = no such curve, though single readings can be large; an effect the other way counts as inactive or inconclusive.

SMILES | HT1080 IDH1KD tx | HepG2 viability | HT1080NT lethal | TGFb inhibitor | Giardia kill | IL1B secr inh
CN(C)c1cc[n+](CC(=O)Nc2ccc(Cl)cc2)cc1 | ? | -26% | 6.5µM* | -24% | 4 | -51*
CCOc1ccc(-c2cc(C(=O)O)c3ccccc3n2)c(OCC)c1 | 7.1µM* | -21% | 14µM* | 6% | 6 | 18
OCC1OC(Oc2cccc3ccccc23)C(O)C(O)C1O (stereo not given) | -5% | 13% | -6% | -1% | -8 | 0
CCOc1cc(C(=S)N2CCOCC2)ccc1OS(=O)(=O)c1ccc(NC(C)=O)cc1 | -2% | -15% | -2% | -8% | 1 | -53*
COc1ccc(CCNc2oc(-c3ccco3)nc2C#N)cc1 | 10%[9.24 µM] | 0% | -3% | -9% | -11 | ?
Cc1ccc2sc(N(CCCN(C)C)C(=O)c3ccc(S(=O)(=O)N4CCOCC4)cc3)nc2c1C | 5% | 0% | -6% | 5% | -1 | ?
CCCn1c2c(c(O)c(C(=O)Nc3ccc(OCC)cc3)c1=O)CCCC2 | 11% | 0% | 7% | 9% | -1 | 31
COc1ccc(CCN2C(=O)CSC2=Nc2ccc(C(C)C)cc2)cc1OC | 5.8µM* | -11% | ? | ? | 27 | nt
Nc1ccc(Br)c2c1C(=O)c1ccccc1C2=O | ? | -24% | ? | ? | -9 | -6
O=S(=O)(Nc1nc2ccccc2nc1-[n+]1cccc(N=C([O-])c2ccc(Cl)cc2)c1)c1ccccc1 | 2% | 21% | 1% | -1% | 7 | -73*
CCCN(CCC)CC(O)Cn1cc(/C=C/C(=O)c2cccs2)c2ccccc21 (stereo not given) | -1% | -20% | -7% | -21% | 16 | -104*
COc1ccc(Cl)cc1-n1c(N)c(C(N)=O)sc1=S | -2% | -1% | 5% | -15% | 3 | 14
Cc1ccccc1Nc1c(-c2cccnc2)nc2ccc(Cl)cn12 | nt | -32% | nt | -7% | nt | nt
Cc1cccc(/C=C\c2nc3ccccc3c(=O)[nH]2)c1 | 5.8µM* | -8% | ? | 2% | -28 | -4
COc1ccc(CNCc2ccc3ccccc3c2)c(OC)c1 | -10% | -36% | -18% | ? | 6 | -68*
Cc1cc(C(=O)COC(=O)c2ccc(O)cc2O)c(C)n1-c1ccc(OC(F)F)cc1 | -20% | -16% | -7% | ? | -9 | -3
O=C(NC1CCC(O)CC1)c1cc(-c2ccc(Cl)cc2)nc2ccccc12 (stereo not given) | 20% | 4% | -2% | 2% | 3 | -55*
CC(=O)N[C@@H](CS)C(=O)O | 16% | -8% | -2% | -4% | 0 | 4
COc1ccc(CN(C)CC(O)COc2ccc(C(=O)c3ccccc3)cc2)c(OC)c1OC (stereo not given) | ? | -34% | 21µM* | ? | 46 | -67*
CCOc1ccc(NC(=O)C2CCN(S(=O)(=O)c3cccs3)CC2)cc1 | -1% | -55% | -29% | 8% | 0 | -58*
COC(=O)c1nn(-c2ccccc2)c(Cl)c1/C=N/OCc1c(Cl)cccc1Cl | -4% | -24% | 0% | -10% | 5 | 33
COc1cc(CNCCc2c[nH]c3ccccc23)ccc1OCc1ccc(F)cc1 | ? | -115% | -23% | ? | 8 | -103*
O=C(CNC(=O)c1cccc(F)c1)OCc1cc(=O)n2cc(Br)ccc2n1 | 17% | 0% | 11% | -13% | 16 | 3
CCCc1ccc(OC(=O)c2cccs2)cc1 | 17% | -1% | 1% | 6% | 11 | -16
CCc1ccc(C(=O)NNc2ccccc2F)cc1 | ? | 17% | ? | 0% | -8 | ?
CCN(CC)CCCN=Cc1c(-c2ccccc2)[nH]n(-c2nc3ccccc3s2)c1=O | -1% | 6% | -3% | 1% | -14 | -28
CC1=C(C(=O)OCc2ccc3c(c2)OCO3)C(c2ccc(F)cc2)NC(=O)N1 (stereo not given) | 5µM* | -22% | 4.5µM* | -28% | 31 | -6
